Laboratory results published in PubChem BioAssay.
The source made the active and inactive calls.

How the values were obtained:
[1] = system: PRMT1 (protein arginine N-methyltransferase 1); test: small molecules binding arginine methyltransferase PRMT1 – biochemical, small-molecule microarray, 635 nm fluorescence, primary screen (AID 1088); conditions: higher = more signal;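 also: binding of Prmt1 protein to compounds spotted on small-molecule microarray slides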
[2] = growth effects on S. cerevisiae YJM789 – YJM789 clinical isolate, OD600, 24 h, basal, primary screen (AID 1089); conditions: higher = more signal, called active from +8 up or from −8 down;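 also: growth of clinical yeast isolate S. cerevisiae YJM 789 seeded 1000 cells per well; test concentration not given here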
[3] = S. pombe growth modifiers, basal conditions – strain 972, OD600, 24 h, no modulator, primary screen (AID 1090);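 also: basal condition with compound alone and no growth modifier present; test concentration not given here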; conditions: S. pombe 972 growth, higher = more signal, called active from +8 up or from −8 down
[4] = budding yeast growth modifiers under rapamycin – strain BY4716, OD600, 96 h, primary screen (AID 1091); also: test concentration not given here; conditions: S. cerevisiae BY4716 + rapamycin, higher = more signal, called active from +8 up or from −8 down
[5] = biological target: Torsin-1A-interacting protein 2 (Homo sapiens) (UniProt Q8NFQ8); test: small molecules binding lysate-expressed LULL1 – cell lysate, human LULL1 lysate, 635/667 nm fluorescence, primary screen (AID 1092); conditions: small-molecule microarray, hLULL1 lysate binding, 635 nm fluorescence; higher = more signal;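 also: probe is lysate of COS7 cells overexpressing human LULL1; score merges per-feature 667 nm fluorescence with signal-to-noise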
[6] = optical density change of DRC41 E. coli – strain DRC41, OD650, 24 h, E. coli filamentation project, primary screen (AID 1093);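 also: MC1000 strain lacking acrAB efflux and sulA so SOS filamentation is blocked; test concentration not given here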; conditions: E. coli DRC41 growth, higher = more signal, called active from +8 up or from −8 down
[7] = probe aLefty2 binding to arrayed compounds – biochemical, biotinylated probe, 635/667 nm fluorescence, primary screen (AID 1094); conditions: small-molecule microarray, higher = more signal;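 also: score merges spot fluorescence near 667 nm with spot signal-to-noise ratio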
[8] = system: Noggin (protein binding on small-molecule microarray); test: small molecules binding Noggin protein – biochemical, 635/667 nm fluorescence, primary screen (AID 1095); conditions: 635 nm fluorescence, higher = more signal;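 also: score merges 667 nm feature fluorescence with signal to noise over triplicate slides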
[9] = biological target: Neurogenic locus notch homolog protein 3 (Homo sapiens) (UniProt Q9UM47); test: small molecules binding NOTCH3 protein – biochemical, 635/667 nm fluorescence, primary screen (AID 1096); conditions: small-molecule microarray, 635 nm fluorescence, higher = more signal
[10] = probe aEGFR binding to arrayed compounds – biochemical, biotinylated probe, 635/667 nm fluorescence, primary screen (AID 1097); conditions: small-molecule microarray, higher = more signal;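 also: probe is a biotinylated anti-EGFR antibody binding compounds printed on slides; score combines fluorescence near 667 nm and signal to noise of each spot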

Sequence of Neurogenic locus notch homolog protein 3 (Homo sapiens) (Q9UM47 whole entry, looked up): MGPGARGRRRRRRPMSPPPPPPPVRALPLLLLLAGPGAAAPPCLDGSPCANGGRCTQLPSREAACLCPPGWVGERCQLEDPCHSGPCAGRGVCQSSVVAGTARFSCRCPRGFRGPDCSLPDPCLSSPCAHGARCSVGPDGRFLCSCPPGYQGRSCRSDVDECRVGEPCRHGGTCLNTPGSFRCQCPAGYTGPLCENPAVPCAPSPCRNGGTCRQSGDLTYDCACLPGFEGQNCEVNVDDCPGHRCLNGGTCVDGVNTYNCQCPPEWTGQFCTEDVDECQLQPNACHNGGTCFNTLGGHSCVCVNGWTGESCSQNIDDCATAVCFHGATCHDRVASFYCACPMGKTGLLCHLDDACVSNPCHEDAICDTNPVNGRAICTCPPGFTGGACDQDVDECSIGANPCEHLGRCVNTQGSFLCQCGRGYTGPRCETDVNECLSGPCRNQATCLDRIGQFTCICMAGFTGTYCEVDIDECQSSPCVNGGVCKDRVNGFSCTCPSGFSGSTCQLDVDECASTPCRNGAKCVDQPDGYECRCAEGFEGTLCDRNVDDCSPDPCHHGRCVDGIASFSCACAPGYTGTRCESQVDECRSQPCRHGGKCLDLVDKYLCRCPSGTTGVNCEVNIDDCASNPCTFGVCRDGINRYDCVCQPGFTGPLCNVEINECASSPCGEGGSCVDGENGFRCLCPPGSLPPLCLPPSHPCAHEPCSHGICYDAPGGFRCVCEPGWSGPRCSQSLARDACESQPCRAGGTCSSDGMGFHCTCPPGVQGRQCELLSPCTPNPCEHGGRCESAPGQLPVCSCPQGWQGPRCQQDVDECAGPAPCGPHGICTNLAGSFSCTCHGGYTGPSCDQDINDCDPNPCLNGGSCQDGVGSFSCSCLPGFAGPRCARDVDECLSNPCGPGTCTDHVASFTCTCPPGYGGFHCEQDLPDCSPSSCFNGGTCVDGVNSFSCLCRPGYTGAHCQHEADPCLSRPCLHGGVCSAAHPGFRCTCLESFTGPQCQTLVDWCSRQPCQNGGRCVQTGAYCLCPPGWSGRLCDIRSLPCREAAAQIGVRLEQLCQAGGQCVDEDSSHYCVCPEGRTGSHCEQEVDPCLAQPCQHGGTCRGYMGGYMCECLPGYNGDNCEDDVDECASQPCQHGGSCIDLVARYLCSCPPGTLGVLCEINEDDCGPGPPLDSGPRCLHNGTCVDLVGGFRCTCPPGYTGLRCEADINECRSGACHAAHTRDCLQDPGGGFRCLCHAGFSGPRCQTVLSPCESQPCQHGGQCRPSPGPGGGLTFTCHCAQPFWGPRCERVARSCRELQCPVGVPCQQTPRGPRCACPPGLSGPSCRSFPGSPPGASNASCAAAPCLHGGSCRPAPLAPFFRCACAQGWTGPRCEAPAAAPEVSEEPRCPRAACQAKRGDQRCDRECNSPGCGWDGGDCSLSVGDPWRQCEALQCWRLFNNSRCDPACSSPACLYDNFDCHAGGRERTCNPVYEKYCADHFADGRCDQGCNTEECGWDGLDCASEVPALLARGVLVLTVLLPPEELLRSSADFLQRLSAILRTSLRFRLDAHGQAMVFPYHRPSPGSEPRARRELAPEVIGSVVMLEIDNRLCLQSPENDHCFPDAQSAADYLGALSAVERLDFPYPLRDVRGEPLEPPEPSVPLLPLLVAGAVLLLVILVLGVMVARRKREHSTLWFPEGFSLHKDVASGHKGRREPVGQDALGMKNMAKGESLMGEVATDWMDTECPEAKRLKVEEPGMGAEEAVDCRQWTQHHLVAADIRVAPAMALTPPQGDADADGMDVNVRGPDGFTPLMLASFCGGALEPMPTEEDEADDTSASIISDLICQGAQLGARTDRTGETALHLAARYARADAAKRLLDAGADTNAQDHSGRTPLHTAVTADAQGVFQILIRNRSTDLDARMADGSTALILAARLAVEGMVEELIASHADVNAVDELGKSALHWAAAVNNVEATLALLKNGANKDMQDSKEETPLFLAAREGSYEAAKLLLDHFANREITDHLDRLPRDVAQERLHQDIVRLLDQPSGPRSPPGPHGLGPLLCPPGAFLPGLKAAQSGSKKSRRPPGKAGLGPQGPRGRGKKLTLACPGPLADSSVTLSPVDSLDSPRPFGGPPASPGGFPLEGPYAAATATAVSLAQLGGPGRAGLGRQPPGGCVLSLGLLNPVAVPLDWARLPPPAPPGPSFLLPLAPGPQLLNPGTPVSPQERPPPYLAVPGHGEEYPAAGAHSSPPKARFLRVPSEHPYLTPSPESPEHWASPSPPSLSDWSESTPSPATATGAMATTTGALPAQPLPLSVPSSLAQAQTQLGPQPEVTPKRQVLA
Sequence of Torsin-1A-interacting protein 2 (Homo sapiens) (Q8NFQ8 whole entry, looked up): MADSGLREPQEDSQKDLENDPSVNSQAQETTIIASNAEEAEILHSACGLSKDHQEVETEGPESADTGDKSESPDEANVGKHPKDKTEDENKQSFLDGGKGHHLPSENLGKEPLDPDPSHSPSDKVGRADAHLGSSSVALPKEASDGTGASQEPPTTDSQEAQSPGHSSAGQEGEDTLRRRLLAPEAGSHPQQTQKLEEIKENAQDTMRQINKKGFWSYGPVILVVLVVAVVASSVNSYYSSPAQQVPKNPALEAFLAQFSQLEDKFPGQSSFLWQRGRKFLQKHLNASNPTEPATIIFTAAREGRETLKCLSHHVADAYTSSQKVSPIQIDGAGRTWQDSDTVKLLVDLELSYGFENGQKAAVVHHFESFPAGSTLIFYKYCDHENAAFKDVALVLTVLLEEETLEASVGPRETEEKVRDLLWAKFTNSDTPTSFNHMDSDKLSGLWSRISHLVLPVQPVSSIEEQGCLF

Row | Compound | composite z-score [1] | z-score [2] | z-score [3] | z-score [4] | composite z-score [5] | z-score [6] | composite z-score [7] | composite z-score [8] | composite z-score [9] | composite z-score [10]
1 | CC(C)CNC(=O)[C@@H]1c2ccccc2C(=O)N(C2CCCCC2)[C@H]1c1ccc(CO)cc1 | 0.933 | -0.417 (inactive) | -0.641 (inactive) | -0.812 (inactive) | 3.03 | 3.31 (inactive) | -0.137 | -0.369 | -0.358 | -0.218
2 | C=C(/C(=C/C[C@@H](OC(C)=O)c1ccc(CO)o1)c1cc(C(=O)OC)ccc1OC)C(C)C | 0.864 | 1.06 (inactive) | -0.245 (inactive) | -0.0251 (inactive) | 1.86 | -0.0453 (inactive) | -0.0142 | 0.328 | 0.213 | 0.358
3 | COc1cc2c(cc1O)C(c1ccc(CN3CCCC3)cc1)N(C)CC2 (stereo not given) | -1.16 | 0.526 (inactive) | -0.262 (inactive) | 0.539 (inactive) | 0.54 | 0.774 (inactive) | -0.316 | -0.814 | -0.579 | -0.191
4 | CN1C(=O)C2C=CC(C(O)c3cc(C(F)(F)F)cc(C(F)(F)F)c3)N(NC(=O)OC(C)(C)C)C2C1=O (stereo not given) | 1.56 | -0.403 (inactive) | -0.983 (inactive) | -0.314 (inactive) | 3.61 | -0.0262 (inactive) | 0.322 | 0.421 | 0.995 | 0.0169
5 | Cc1nc2cc(Br)ccc2c(=O)n1Cc1cccc(O)c1 | 1.57 | 0.104 (inactive) | -1.84 (inactive) | -0.973 (inactive) | 1.16 | 1.22 (inactive) | -0.0607 | 1.33 | -0.108 | -0.0474
6 | CO[C@H]1O[C@H](CO)[C@@H](OC(=O)Nc2cccc(F)c2)[C@H](OC(=O)Nc2ccccc2-c2ccccc2)[C@H]1OC(=O)Nc1ccccc1-c1ccccc1 | 1.54 | -0.455 (inactive) | 2.19 (inactive) | 1.39 (inactive) | 3.08 | -0.158 (inactive) | 0.0361 | 0.928 | 1.06 | -0.0225
7 | CCCCNC(=O)c1ccc(C#C[Si](C(C)C)(C(C)C)C(C)C)c(OC(C)=O)c1 | 0.613 | -0.272 (inactive) | -1.61 (inactive) | 0.645 (inactive) | 0.765 | -0.423 (inactive) | -0.0916 | 0.926 | 1.05 | -0.0208
8 | C=C[C@H](C)[C@H](OC(=O)Nc1ccc(OC)cc1)c1ccc(OCCO)cc1 | -0.173 | 0.164 (inactive) | -2.2 (inactive) | -1.43 (inactive) | 0.038 | 2.01 (inactive) | -0.129 | -1.14 | -0.36 | -0.216
9 | C=CCC(OC(C)=O)[C@@H]1[C@@H](N(Cc2ccc(-c3ccccc3)cc2)C(=O)c2ccc(C)cc2)c2cc(OCCCO)ccc2N1C(=O)Cc1ccc2ccccc2c1 (stereo not given in full) | 0.543 | -2.04 (inactive) | -0.71 (inactive) | -0.633 (inactive) | 0.51 | 1.64 (inactive) | -0.0042 | -0.0965 | 0.187 | -0.126
10 | O=C1OCCC/C=C\[C@H]2OC34C=CCN(c5ccc6ccccc6c5)C(=O)[C@H]3N(CCCO)C(=O)[C@@H]4C12 (stereo not given in full) | 0.463 | -1.59 (inactive) | -0.647 (inactive) | -0.597 (inactive) | 0.969 | -0.377 (inactive) | -0.091 | -0.534 | 0.0065 | -0.195
11 | CC=CC(O)C1C=CC2C(=O)NC(=O)C2N1Nc1ccccn1 (stereo not given) | 1.36 | 0.43 (inactive) | 1.99 (inactive) | 0.544 (inactive) | 0.871 | -0.565 (inactive) | 0.0261 | 0.26 | 0.542 | -0.257
12 | C=CCC(OC(C)=O)[C@@H]1[C@@H](N(Cc2cccc3ccccc23)C(=O)Cc2ccc(F)cc2)c2cc(OCCCO)ccc2N1C(=O)c1ccc(-c2ccccc2)cc1 (stereo not given in full) | -0.325 | -0.256 (inactive) | -0.277 (inactive) | 0.18 (inactive) | 0.451 | 0.125 (inactive) | 0.125 | -0.556 | -1.37 | 0.0457
13 | O=C1NC(=O)C2C1C=CC(C(O)c1ccccn1)N2Nc1ccc(Cl)cc1Cl (stereo not given) | 0.195 | -1.09 (inactive) | 0.154 (inactive) | -0.458 (inactive) | 3.35 | -0.402 (inactive) | 0.091 | -0.291 | 0.259 | -0.0271
14 | CC1(C)C(=O)C(c2ccccc2)=C2CN3C(=O)N(CCc4ccccc4)C(=O)C3(Cc3ccc(C(F)(F)F)cc3)C=C21 (stereo not given) | -0.362 | 1.32 (inactive) | 2.01 (inactive) | 3.28 (inactive) | 2.65 | -1.21 (inactive) | 0.208 | -0.0717 | 1.13 | 0.284
15 | CCCC=C(CCC)[C@@H](NC(=O)CCc1ccccc1)c1ccc(C(F)(F)F)cc1 | 1.1 | -0.296 (inactive) | -1.19 (inactive) | 0.654 (inactive) | 3.4 | -0.604 (inactive) | 0.201 | 0.0368 | 1.12 | -0.0423
16 | CC(C)C[C@@H]1NC(=O)CNC(=O)[C@@]23C(=O)N[C@@H](Cc4ccccc4)C2[C@H](C)[C@@]2(C)O[C@H]2C3/C=C/C/C=C\CNC1=O (stereo not given in full) | 1.31 | -0.536 (inactive) | -0.26 (inactive) | -0.0716 (inactive) | 2.72 | -0.461 (inactive) | -0.159 | 0.363 | 1.01 | -0.0828
17 | COc1ccc([Si](C)(C)[C@H]2[C@H](CCO)O[C@@]3(C(=O)N(Cc4ccc(N5C(=O)c6ccccc6Oc6ccccc65)cc4)c4ccccc43)[C@@H]2C)cc1 | 0.263 | 2.1 (inactive) | -1.25 (inactive) | 22.7 (active) | 0.822 | 0.511 (inactive) | 0.0004 | -1.01 | -0.532 | 0.0125
18 | CCc1cccc(NC(=O)O[C@H]2[C@H](OC(=O)Nc3ccccc3)[C@H](OC(=O)Nc3ccccc3)[C@@H](OC)O[C@@H]2CO)c1 | 1.5 | 1.22 (inactive) | 1.72 (inactive) | 8.61 (active) | 3.48 | -0.728 (inactive) | 0.0166 | 0.349 | 1.08 | -0.0968
19 | C=CCC(OC(C)=O)[C@@H]1[C@@H](N(Cc2cccc3ccccc23)C(=O)c2cccc3ccccc23)c2cc(OCCCO)ccc2N1C(=O)c1ccc2ccccc2c1 (stereo not given in full) | 0.692 | -0.55 (inactive) | 0.672 (inactive) | -1.35 (inactive) | 1.65 | 0.195 (inactive) | -0.156 | 0.345 | -0.0325 | -0.0967
20 | CN(C)CCCNC(=O)[C@@H]1c2ccccc2C(=O)N(C2CCCCC2)[C@H]1c1ccc(CO)cc1 | 1.55 | 0.154 (inactive) | -1.13 (inactive) | -1.02 (inactive) | 3.08 | 0.37 (inactive) | -0.118 | 0.98 | 1.03 | 0.251
21 | CCCNC(=O)[C@@]1(C)c2ccccc2C(=O)N(Cc2ccccc2)[C@H]1c1ccc(CO)cc1 | 1.54 | -0.864 (inactive) | -1.08 (inactive) | -0.871 (inactive) | 2.76 | 1.32 (inactive) | 0.0844 | -1.1 | -0.127 | -0.094
22 | O=C1O[C@H](c2ccccc2)[C@H](c2ccccc2)N2[C@H]1[C@@H](C(=O)N1CCCCCCC1)[C@]1(C(=O)Nc3ccc(C#CC4(O)CCCCCC4)cc31)[C@H]2c1ccc(O)cc1 | 1.54 | 0.666 (inactive) | 0.73 (inactive) | 1.19 (inactive) | 3.97 | 0.408 (inactive) | 1.65 | 1.78 | 1.06 | 1.35
23 | CCOC(=O)C1=CC[C@@H](c2ccccc2)N(S(=O)(=O)c2ccc(C)cc2)[C@H]1C=Cc1ccccc1 | 0.238 | 0.403 (inactive) | 2.4 (inactive) | 1.46 (inactive) | 2.32 | -0.812 (inactive) | -0.0146 | -0.452 | 0.258 | -0.0828
24 | NC(=O)[C@@H]1[C@H]2C(=O)O[C@H](c3ccccc3)[C@H](c3ccccc3)N2[C@H](c2ccc(OCCO)cc2)[C@@]12C(=O)Nc1ccc(C#CCCO)cc12 | 1.45 | 1.58 (inactive) | 0.883 (inactive) | 2.3 (inactive) | 1.85 | 0.459 (inactive) | 0.0847 | -0.159 | -0.0629 | -0.0622
25 | COCCOC(=O)N1C(=O)[C@@]2(c3cc(C#CCC(C(=O)OC)C(=O)OC)ccc31)[C@H](c1ccc(O)cc1)N1[C@H](c3ccccc3)[C@H](c3ccccc3)OC(=O)[C@H]1[C@@H]2C(=O)NC[C@H](O)c1ccccc1 | 1.38 | 0.326 (inactive) | -0.371 (inactive) | 0.875 (inactive) | 2.75 | 1.81 (inactive) | -0.0788 | 0.171 | 0.68 | 0.0153
26 | COCCCNC(=O)[C@@H]1c2ccccc2C(=O)N(C2Cc3ccccc3C2)[C@H]1c1ccc(CO)cc1 | 1.17 | 0.0011 (inactive) | -0.471 (inactive) | -0.559 (inactive) | 1.74 | 0.935 (inactive) | -0.0237 | 0.163 | -0.0847 | -0.0549
27 | COc1ccc([Si](C)(C)[C@@H]2[C@@H](CCn3cc([C@H](O)c4ccccc4)nn3)O[C@]3(C(=O)N(c4ccccc4)c4ccccc43)[C@H]2C)cc1 | 1.11 | -0.613 (inactive) | -0.101 (inactive) | 1.43 (inactive) | 0.986 | 1.15 (inactive) | -0.0998 | 0.431 | 0.281 | -0.0452
28 | CN(C)C(=O)[C@]1(CCS(=O)(=O)c2ccccc2)N=C(c2ccc(OCCCO)cc2)O[C@@H]1c1ccccc1 | 1.42 | -0.897 (inactive) | -0.804 (inactive) | 4.54 (inactive) | 3.57 | 0.29 (inactive) | 0.0943 | 0.577 | 1.01 | 0.127
29 | COc1ccc(C(O)C2C=CC3C(=O)N(c4ccccc4)C(=O)C3N2Nc2ccccc2F)cc1 (stereo not given) | 1.1 | -0.228 (inactive) | 0.575 (inactive) | -0.246 (inactive) | 3.46 | 0.0902 (inactive) | 0.183 | 0.164 | 0.842 | -0.0678
